GDH-TPI counter – GDH-TPI coupling enzyme inhibitors, primary screen, artefact control for M. tuberculosis FBA inhibitor project, biochemical, absorbance, full deck | GDH-TPI coupled enzyme counterscreen, NADH absorbance | inhibition, % at 4.8 µM | hit rate 1.2% among 360,000;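 note: 0% = DMSO wells and 100% = wells lacking the enzyme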
BH1578 lux ind – inducers of Vibrio cholerae quorum light production without autoinducers, primary screen, BH1578 luxS cqsA deficient, single point; activation, % at 18.7 µM; hit rate 0.16% among 350,000; V. cholerae BH1578 lux reporter, luminescence, 6 h; in the data active = activation mostly above about 9.7%, no sharp cut-off
CCHF vOTU inh-1 – CCHFV vOTU protease inhibitors, primary screen, biochemical, Pep-AMC substrate, fluorescence. Crimean-Congo hemorrhagic fever virus L polyprotein viral ovarian tumor (vOTU) protease …. hit rate 0.55% among 370,000. inhibition, % at 11.5 µM; note: 0% = vehicle wells with enzyme and 100% = no enzyme wells
FBA Mtb inh – Mtb FBA enzyme inhibitors, primary screen, biochemical, fluorescence, strain H37Rv; Fructose-bisphosphate aldolase (Mycobacterium tuberculosis (strain ATCC 25618 / H37Rv)), …; purified M. tuberculosis FBA, fluorescence read-out; inhibition, % at 1 µM; hit rate 2.3% among 360,000; in the data active = inhibition above about 27%;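 note: 0% = vehicle and 100% = reference inhibitor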
Target sequence (P9WQA3 whole entry, looked up): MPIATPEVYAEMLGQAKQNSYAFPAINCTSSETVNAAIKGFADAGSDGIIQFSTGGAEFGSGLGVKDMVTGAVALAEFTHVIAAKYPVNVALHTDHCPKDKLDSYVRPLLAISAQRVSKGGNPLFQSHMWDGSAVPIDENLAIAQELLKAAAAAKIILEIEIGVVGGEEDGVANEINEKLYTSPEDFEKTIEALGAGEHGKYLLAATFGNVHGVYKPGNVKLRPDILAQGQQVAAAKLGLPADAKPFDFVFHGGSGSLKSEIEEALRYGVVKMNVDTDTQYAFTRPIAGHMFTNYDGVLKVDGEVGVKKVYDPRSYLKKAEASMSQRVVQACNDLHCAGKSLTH
CCHF vOTU inh-2 – CCHFV vOTU protease inhibitors, confirmation, biochemical, Pep-AMC substrate, fluorescence; shares compounds with CCHF vOTU inh-1; Recombinant CCHFV vOTU; inhibition, % at 11.5 µM; hit rate 17% among 1,900; AID 686976, 2013
* hit, by the source's call; i = inactive; x = not tested or not shown. Sampled rows, rich in hits. Any-hit rate of the full collection: about 3.9%. Cut-off read from the data, not from the text of the source, unless noted: active = inhibition above about 30%; inactive = the rest.

SMILES	GDH-TPI counter	BH1578 lux ind	CCHF vOTU inh-1	FBA Mtb inh	CCHF vOTU inh-2
O=C(/C=C/c1ccc(-c2ccc(F)cc2)o1)N1CCCC1	20.9	4.7	-3.7	8.5	x
O=C(O)CCC1=C2c3ccccc3CCN2C(=O)CC1	-3.6	-0.3	-14.4	6.3	x
O=C(C[C@@H]1C/C=C/CCCC(=O)O[C@H](c2ccccc2)CNC1=O)N[C@H](CO)Cc1ccccc1	-7.9	-2.1	30.8*	1.9	-25.2
COc1ccc2ccccc2c1CNCCCN1CCOCC1	-3.1	i	3.1	-0.6	x
Cn1c2ccccc2c2cc(/C=N/NC(=O)c3cc(O)ccc3O)ccc21	14.8	0.2	51.0*	5.1	64.1*
COc1cc(OC)c([N+](=O)[O-])cc1/C=N/NC(=O)c1ccncc1	8.5	i	34.1*	-0.4	4.8
COc1cc(NCCCCCCCN)c2ncccc2c1	3.0	i	x	-1.3	x
COc1ccccc1N1CCN(C(=O)C2CCN(C(=O)c3ccccc3Cl)CC2)CC1	-1.4	i	31.2*	2.9	-6.6
CCOc1ccc(Br)cc1S(=O)(=O)Nc1cccc(S(=O)(=O)Nc2ccccc2C(=O)O)c1	-1.1	-5.7	30.0*	3.9	-4.0
COc1ccc(N/C=C2\CCc3ccccc3C2=O)cc1	-3.5	0.6	33.7*	-7.0	-11.6
CC(=O)N(/N=C1\Sc2ccccc2C1=O)c1cccc(C)c1	1.7	i	36.4*	-13.5	37.0*
COc1cc2c(cc1OC)-c1c(OC)c(OC)cc3c1[C@H](C2)N(C)CC3	-0.9	-10.0	88.5*	6.8	78.9*
CN1C(=O)C2(OCC(C)([N+](=O)[O-])CO2)c2ccccc21 (stereo not given)	4.7	-0.5	-5.5	1.7	x
CN(Cc1ccncc1)C(=O)[C@@H]1CCCN1C(=O)[C@@H]1CCCN1	x	x	1.6	x	x
Cc1cccn2c(=O)c3cc(C(=O)NCC(C)C)sc3nc12	10.2	0.6	-24.7	20.4	x
COc1cc(/C=N/NC(=O)c2cc[n+]([O-])cc2)ccc1O	29.0	0.3	30.4*	-1.8	-11.0
Cc1ccccc1NC(=O)Cc1nc(COC(=O)c2cc([N+](=O)[O-])ccc2NCCO)cs1	18.9	1.7	30.2*	-2.9	-2.9
COc1ccc(CCNC(=O)c2cc3c(=O)n4ccccc4nc3n(CCN3CCOCC3)c2=N)cc1	6.6	-0.6	-20.9	23.9	x
CCC1(C)Cc2ccccc2-c2nc3n(c(=O)c21)CCS3 (stereo not given)	-3.4	-0.4	10.9	-2.1	x
Cc1ccc2c(c1)c1c(n2CC(O)CNC2CCCCC2)CCCC1 (stereo not given)	13.9	-0.2	64.5*	7.8	-11.6
CN(CC(=O)Nc1ccccc1Br)C(=O)c1cccc([N+](=O)[O-])c1	3.7	-0.3	2.0	2.1	x
Nc1nc(Nc2ccccc2)nc(NCc2ccccc2)c1[N+](=O)[O-]	17.7	i	-0.5	-3.6	x
O=C(CN1CCC(Cc2ccccc2)CC1)N1CCc2ccccc2C1	-5.7	-0.4	-13.3	2.9	x
CN1/C(=C\C=C2C(=O)NC(=O)NC2=O)C(C)(C)c2ccccc21	-7.2	1.6	36.1*	-46.6	36.9*
COCC(=O)Nc1ccc(S(=O)(=O)N2CCCC2)cc1	1.7	-1.9	-6.0	-1.2	x
SMILES	GDH-TPI counter	BH1578 lux ind	CCHF vOTU inh-1	FBA Mtb inh	CCHF vOTU inh-2
CCOc1ccccc1NC1=NC2CS(=O)(=O)CC2S1 (stereo not given)	0.7	i	11.0	2.5	x
Cc1ccc(S(=O)(=O)NC(=O)Cn2nnc(-c3ccccc3)c2COc2ccc3ccccc3c2)cc1	3.6	i	33.7*	1.7	1.8
O=c1[nH]c(=S)[nH]c2c1C(c1cccc(C(F)(F)F)c1)OC(CCc1ccccc1)C2 (stereo not given)	x	x	42.1*	x	-11.2
CCc1ccc([C@@H]2C[C@H]3[C@@H](CN2S(=O)(=O)c2ccc(C)cc2)C(=O)C[C@@H](c2ccc(C)cc2)N3S(=O)(=O)c2ccc(C)cc2)cc1	1.9	-0.4	34.0*	-1.2	-20.4
O=C(Nc1ccc(-c2cn3ccsc3n2)cc1)C1COc2ccccc2O1 (stereo not given)	-6.8	i	17.3	-2.2	x
Cc1cc2c(cc1C)C(=O)C(Br)=C(N)C2=O	8.5	3.3	78.0*	-1.2	57.5*
COc1ccc(N=NC2=C(O)CC(C)(C)CC2=O)cc1	15.6	i	31.7*	-26.2	3.7
COc1ccccc1-c1oc2ccccc2c1-c1ccc2c(c1)OCO2	-0.8	0.6	-6.5	11.7	x
CCN(CC)c1ccc2cc(S(=O)(=O)c3ccc(Cl)cc3)c(=O)oc2c1	15.9	-0.5	-13.5	8.8	x
CCCCCCCCN1C(=O)[C@@H](CC(=O)NCc2ccc(OC)c(OC)c2)C[C@@]2(C(=O)OC)C1=C[C@H](C(C)C)O[C@@H]2C1CC1	x	x	37.6*	x	10.7
C[n+]1c2ccccc2nc2ccc(NCCO)cc21	10.8	-0.4	90.7*	3.0	80.8*
COCCn1c(SCC(=O)Nc2ccccc2OC)nc2ccccc2c1=O	-15.4	i	6.5	-1.0	x
COc1cc([N+](=O)[O-])ccc1NC(=O)NCC1CCN(Cc2ccc(Cl)cc2)CC1	14.7	i	-6.0	-0.8	x
Cc1cc(C(=O)N/N=C2\CC(=O)c3ccccc32)c(C)n1-c1ccccc1	6.1	-0.3	30.0*	0.3	-5.2
Cc1cccc2[nH]c(SCC(=O)N3CCOCC3)nc12	-2.3	-0.6	-14.4	0.8	x
Oc1ccccc1CNc1cccc2cccnc12	9.2	-0.3	52.0*	1.4	90.8*
O=C(CSc1nnc(-c2ccccc2Br)o1)Nc1nncs1	-3.1	-0.2	30.4*	-2.7	-22.3
CC1=C(/C=C/C(C)=C/C=C/C(C)=C\C(=O)O)C(C)(C)CCC1	6.3	1.6	2.3	4.5	x
COc1cccc(NC(=O)C(C)(C)C)c1	7.9	i	3.8	1.0	x
CC1(C)OC(c2ccccc2)=C/C(=C/C=Nc2ccccc2)O1	22.6	x	9.6	-1.5	x
CCc1ccc2c(CN3CCN(S(=O)(=O)c4cccs4)CC3)cc(=O)oc2c1	6.4	-0.3	34.9*	2.0	-6.4
O=C1C=C(Nc2cccnc2)c2ccccc2C1=O	10.3	i	97.9*	-3.2	95.9*
Clc1ccccc1CSc1nc2ccncc2[nH]1	-5.8	-1.5	-2.6	0.8	x
